Where “and” joins values, the source holds several entries; their conditions need not be identical. Identical values can stand only once. Calls of active or inactive are those of the source.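 The calls were made as follows, unless noted: active = thallium flux through the channel raised or lowered by more than 3 SD from vehicle-only wells, actives on both sides; inactive = the rest.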
Legend:
[1] = system: Hepatitis C virus NS3 helicase; assay: HCV NS3 helicase inhibitors, primary screen, biochemical, fluorescence polarization, NIH Clinical Collection (AID 743270; call rule not given here); conditions: NS3 helicase binding to Cy5-dT15 DNA, stronger effect = higher value, concentration not given here
[2] = molecular target: Single-stranded DNA-binding protein (Escherichia coli (strain K12)) (UniProt P0AGE0); assay: E. coli SSB displacement from DNA, counter-screen for HCV NS3 helicase inhibitor project, biochemical, fluorescence polarization, NIH Clinical Collection (AID 743271; in the data active = inhibition above about 28%); conditions: stronger effect = higher value, concentration not given here
[3] = fluorescence interference in NS3h assay format, artefact control for HCV NS3 helicase inhibitor project, biochemical, NIH Clinical Collection (AID 743272; call rule not given here;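 also: HCV NS3 helicase with a Cy5 labelled single stranded DNA probe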); conditions: fluorescence interference counterscreen, stronger effect = lower value
[4] = stimulators of nuclear beta-catenin in C2C12, primary screen, imaging, WNT3A-conditioned medium, mouse C2C12, NPC library (AID 1117326; in the data active = nuclear beta-catenin stimulation mostly above about 4.2%, no sharp cut-off; inactive = mostly below about 10%); conditions: stronger effect = higher value
[5] = stimulators of insulin release from INS-1E, primary screen, cell-based, 5 mM glucose, NPC library (AID 1117329;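 active = compound raises insulin release from rat beta cells at 5 mM glucose, no numeric limit stated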); conditions: rat INS-1E insulin secretion, at 10 µM, stronger effect = higher value
[6] = growth inhibition of GSK3B-pretreated HCT116 cells – cell-based, CellTiter-Glo, 0.2 to 20 µM (AID 1117336;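 active = compounds lowering colon cancer cell viability after pretreatment blocking the GSK3B kinase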); conditions: HCT116 viability after GSK3B inhibitor, at 20 µM, stronger effect = higher value
[7] = inhibition of endothelial tube formation, primary screen, imaging, VEGF stimulated, CD31 staining, tube area, NPC library (AID 1117340;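 active = compound that reduces growth-factor-driven endothelial tube area in a mixed cell culture, no cutoff stated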); conditions: VEGF-stimulated ADSC/ECFC co-culture, at 10 µM, stronger effect = higher value
[8] = glucagon-like peptide 1 release enhancers, primary assay, NCI-H716 cell line, NPC library (AID 1117341;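 active = compound raises GLP1 secretion from the human gut endocrine cells, with no numeric limit stated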); conditions: NCI-H716 cells, at 10 µM, stronger effect = higher value
[9] = HCT116 colon cancer cell growth inhibition, primary screen, CellTiter-Glo luminescence, NPC library (AID 1117342;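 active = compounds that lower survival of HCT116 colon cancer cells in the luminescence readout, no numeric limit stated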); conditions: at 20 µM (top of the series)
[10] = CellTiter-Glo luminescent readout of SW480 viability loss, NPC library primary (AID 1117343;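 active = compounds that lower viability of the colon cancer cells in the luminescence readout, with no numeric limit stated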); conditions: CellTiter-Glo luminescence; at 20 µM (top of the series)
[11] = decreased DLD-1 cellular survival, CellTiter-Glo luminescent readout, NPC compound collection, primary HTS (AID 1117346;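 active = compounds that lower survival of DLD-1 colon cancer cells in the luminescence readout, no cutoff given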); conditions: DLD-1 viability, CellTiter-Glo luminescence; at 20 µM (top of the series)
[12] = molecular target: 6-phosphogluconate dehydrogenase, decarboxylating (Homo sapiens) (UniProt P52209); assay: 6PGD enzyme inhibitors, primary screen, biochemical, human, recombinant enzyme, NADPH absorbance (AID 1159550;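 active = at least 20% inhibition of 6-phosphogluconate dehydrogenase activity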); conditions: recombinant 6PGD, NADPH absorbance 341 nm; at 10 µM; stronger effect = higher value
Sequence of 6-phosphogluconate dehydrogenase, decarboxylating (Homo sapiens) (P52209 whole entry, looked up): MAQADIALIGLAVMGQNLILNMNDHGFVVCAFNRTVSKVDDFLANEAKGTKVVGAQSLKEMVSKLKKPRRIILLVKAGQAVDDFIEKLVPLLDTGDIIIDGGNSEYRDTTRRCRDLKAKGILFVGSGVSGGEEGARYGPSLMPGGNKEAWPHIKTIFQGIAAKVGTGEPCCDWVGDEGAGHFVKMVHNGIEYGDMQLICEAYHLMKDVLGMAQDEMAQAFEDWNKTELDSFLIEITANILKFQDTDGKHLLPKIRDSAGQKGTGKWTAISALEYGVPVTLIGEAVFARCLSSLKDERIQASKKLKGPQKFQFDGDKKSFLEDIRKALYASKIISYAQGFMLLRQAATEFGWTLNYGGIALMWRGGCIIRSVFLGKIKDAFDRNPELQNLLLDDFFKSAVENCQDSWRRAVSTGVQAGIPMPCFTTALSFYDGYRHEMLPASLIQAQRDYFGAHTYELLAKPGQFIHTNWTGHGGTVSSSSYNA

[13] = sensitizers of A549 cells to miR-34 induction, primary screen, imaging, A549 dox-inducible miR-34, nuclei and caspase counts (AID 1347080;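 active = compounds whose cell count with miR-34 switched on is under 0.7 times the count with it off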); conditions: A549 miR-34 inducible, Hoechst nuclei count, 48 h
[14] = survival rescue of mitochondrial mutant cells in low glucose, primary screen, MELAS cybrids, Rieske KO mouse fibroblasts, CellTiter-Glo (AID 1508586;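 active = mean z-score across replicates of 1.96 or higher in either the MELAS or the Rieske mutant cell line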;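 also: z relative to plate mean and SD of compound and empty wells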)
[15] = molecular target: NAD(+) hydrolase SARM1 (Homo sapiens) (UniProt Q6SZW1); assay: SARM1 TIR NADase inhibitors, cell lysate, NAD-Glo luminescence (AID 1508614;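 active = compound whose remaining NAD level is above about 45 nM, limit read from the data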;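 also: higher remaining NAD means stronger inhibition of SARM1 NADase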); conditions: SAM-TIR HEK293T lysate NADase, at 1 µM, stronger effect = higher value
Sequence of NAD(+) hydrolase SARM1 (Homo sapiens) (Q6SZW1 whole entry, looked up, the tested form may be a part): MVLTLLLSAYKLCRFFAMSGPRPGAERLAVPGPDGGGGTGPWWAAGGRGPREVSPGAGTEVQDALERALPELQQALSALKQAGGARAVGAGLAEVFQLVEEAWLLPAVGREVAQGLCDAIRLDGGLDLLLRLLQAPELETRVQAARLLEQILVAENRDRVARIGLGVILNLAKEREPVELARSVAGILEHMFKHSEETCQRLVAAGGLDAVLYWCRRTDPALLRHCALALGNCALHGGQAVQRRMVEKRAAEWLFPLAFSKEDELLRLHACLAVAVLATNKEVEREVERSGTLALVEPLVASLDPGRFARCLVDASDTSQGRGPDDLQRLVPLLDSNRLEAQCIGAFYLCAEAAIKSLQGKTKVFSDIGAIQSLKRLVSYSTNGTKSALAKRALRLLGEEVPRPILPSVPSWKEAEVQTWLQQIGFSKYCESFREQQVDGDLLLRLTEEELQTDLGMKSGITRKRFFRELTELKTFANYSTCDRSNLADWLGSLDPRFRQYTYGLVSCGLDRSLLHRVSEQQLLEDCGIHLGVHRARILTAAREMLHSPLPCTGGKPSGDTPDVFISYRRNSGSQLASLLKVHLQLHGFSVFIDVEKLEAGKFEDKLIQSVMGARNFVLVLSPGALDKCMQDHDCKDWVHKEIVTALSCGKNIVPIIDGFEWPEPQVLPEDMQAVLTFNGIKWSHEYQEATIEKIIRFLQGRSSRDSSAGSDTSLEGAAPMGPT

[16] = molecular target: Mitogen-activated protein kinase 7 (Homo sapiens) (UniProt Q13164); assay: ERK5 transactivation activators in reporter cells, primary screen, cell-based, HTS (AID 1508626;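 active = luciferase signal above three times the same-plate solvent-only control wells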;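 also: luciferase driven by Gal4-ERK5 fusion binding five Gal4 sites before minimal TATA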); conditions: HeLa Gal4-ERK5 transactivation, 18 h, at 5 µM, stronger effect = higher value
Sequence of Mitogen-activated protein kinase 7 (Homo sapiens) (Q13164 whole entry, looked up, the tested form may be a part): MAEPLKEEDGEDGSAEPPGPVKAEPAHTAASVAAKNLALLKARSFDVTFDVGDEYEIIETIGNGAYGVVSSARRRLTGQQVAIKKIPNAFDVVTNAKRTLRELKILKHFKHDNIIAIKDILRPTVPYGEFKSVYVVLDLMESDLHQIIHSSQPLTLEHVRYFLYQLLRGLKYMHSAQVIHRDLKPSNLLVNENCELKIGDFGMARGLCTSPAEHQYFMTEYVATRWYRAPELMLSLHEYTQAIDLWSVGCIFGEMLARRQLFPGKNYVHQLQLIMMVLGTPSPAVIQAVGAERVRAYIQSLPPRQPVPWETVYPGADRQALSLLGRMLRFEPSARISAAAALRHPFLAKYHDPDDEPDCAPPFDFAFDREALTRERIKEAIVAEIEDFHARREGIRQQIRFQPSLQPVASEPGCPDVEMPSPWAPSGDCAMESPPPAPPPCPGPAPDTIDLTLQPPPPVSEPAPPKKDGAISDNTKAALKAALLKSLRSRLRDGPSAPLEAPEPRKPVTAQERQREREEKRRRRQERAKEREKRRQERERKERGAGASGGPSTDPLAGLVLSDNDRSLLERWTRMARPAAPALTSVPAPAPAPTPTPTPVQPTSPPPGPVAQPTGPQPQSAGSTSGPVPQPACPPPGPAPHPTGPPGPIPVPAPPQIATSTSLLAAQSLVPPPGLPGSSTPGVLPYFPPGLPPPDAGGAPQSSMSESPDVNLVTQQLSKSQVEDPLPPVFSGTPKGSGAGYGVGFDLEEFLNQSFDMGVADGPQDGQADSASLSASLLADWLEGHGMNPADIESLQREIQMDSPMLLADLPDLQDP

F380Y = assay: modulators of BK channel variants, profiling panel, selectivity assay, cell-based, U2OS BacMam, thallium flux, beta subunits (AID 1259406); conditions: at 30 µM;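 also: initial slope of Thallos dye fluorescence rise after thallium is added; log ratio against the mean of 0.3% DMSO vehicle wells on the same plate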
F380Y/beta2Delta = assay: as above; conditions: at 30 µM
[17] = molecular target: Calcium-activated potassium channel subunit alpha-1 (Homo sapiens) + Leucine-rich repeat-containing protein 26 (Homo sapiens) (UniProt Q12791+Q2I0M4); assay: as above; conditions: F380Y/Slo1WT/gamma1, at 30 µM
Sequence of Calcium-activated potassium channel subunit alpha-1 (Homo sapiens) + Leucine-rich repeat-containing protein 26 (Homo sapiens) (Q2I0M4 whole entry, looked up, one chain of several): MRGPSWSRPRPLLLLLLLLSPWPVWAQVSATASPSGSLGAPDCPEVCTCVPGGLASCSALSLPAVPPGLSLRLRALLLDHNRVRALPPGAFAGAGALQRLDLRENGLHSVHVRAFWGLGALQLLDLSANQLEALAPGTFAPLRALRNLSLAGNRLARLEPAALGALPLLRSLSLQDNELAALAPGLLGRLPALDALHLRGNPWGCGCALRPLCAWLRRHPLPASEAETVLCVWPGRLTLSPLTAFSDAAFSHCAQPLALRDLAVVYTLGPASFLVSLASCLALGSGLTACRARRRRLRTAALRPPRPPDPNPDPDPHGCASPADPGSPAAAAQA

[18] = differential killing of epithelial or mesenchymal cells, primary screen, imaging, PC-3E GFP, TEM4-18 mCherry, co-culture (AID 1345086;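 active = compounds killing one labelled cell type while sparing the other, by normalised counts and ratio limits, not self-fluorescent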;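 as to all read-outs here: cells exposed to compound for 72 h before imaging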;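 as to red/green cell ratio (normalised): normalised mesenchymal count divided by normalised epithelial count so high means epithelial killing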); conditions: imaging cell counts, at 1 µM; for red/green cell ratio (normalised): actives lie on both sides, counts scaled to control wells, 1 = unselective
[19] = stronger effect = lower value, cell number ratio, induced over uninduced
[20] = measured here: relative caspase fold change +Dox/-Dox
[21] = measured here: total cells with miR-34 induction, stronger effect = lower value
[22] = measured here: total cells without miR-34 induction
[23] = MELAS cybrid survival, CellTiter-Glo 48 h, stronger effect = higher value
[24] = Rieske KO mouse fibroblast survival, CellTiter-Glo 72 h
[25] = measured here: epithelial PC-3E GFP cell survival
[26] = measured here: mesenchymal TEM4-18 mCherry cell survival

CC[C@H](C)C(=O)O[C@H]1C[C@H](O)C=C2C=C[C@H](C)[C@H](CC[C@@H](O)C[C@@H](O)CC(=O)O)[C@H]21
-0.3%: nuclear beta-catenin stimulation ([4]; stimulation, at 2 µM)
9020: cell count [13, 21]
0.983: fold change [13, 20]
inactive: inhibition [1] -3.56% | inhibition [2] -3.18% | fluorescence ratio [3] 1 | nuclear beta-catenin stimulation ([4]; at 10 µM) -0.7% | insulin secretion stimulation [5] 0.2% | viability decrease [6] -15.6% | tube area decrease [7] 22% | GLP1 secretion stimulation [8] -3.6% | inhibition of viability [9] 12.4% | viability decrease (inhibition) [10] 2.3% | viability decrease (inhibition) [11] 5.1% | inhibition [12] -4.46% | fold change [13, 19] 0.972 | z-score [14, 23] -0.583 | remaining NAD [15] 10 nM | luciferase signal [16] 36 AU | log fold change Tl+ flux (F380Y) -0.00852 | log fold change Tl+ flux (F380Y/beta2Delta) -0.0757 | log fold change Tl+ flux [17] 0.00396
9270: cell count [13, 22]
-1.06: z-score [14, 24]

CCS(=O)(=O)CCn1c([N+](=O)[O-])cnc1C
1.27: normalised cell number [18, 25]
inactive: inhibition [1] -0.22% | inhibition [2] 1.18% | fluorescence ratio [3] 0.92 | nuclear beta-catenin stimulation ([4]; at 10 µM) 0.7% | insulin secretion stimulation [5] -2% | viability decrease [6] -16.5% | tube area decrease [7] -0.1% | GLP1 secretion stimulation [8] 2.3% | inhibition of viability [9] 6.2% | viability decrease (inhibition) [10] -14.6% | viability decrease (inhibition) [11] -1.25% | inhibition [12] -3.03% | red/green cell ratio (normalised) [18] 0.88 | z-score [14, 23] -0.299 and 0.791 and -0.0778 | remaining NAD [15] 10 nM | luciferase signal [16] 36 AU | log fold change Tl+ flux (F380Y) 0.0247 | log fold change Tl+ flux (F380Y/beta2Delta) -0.0231 | log fold change Tl+ flux [17] -0.0103
-0.288 and 0.13 and -0.654: z-score [14, 24]
0.6%: nuclear beta-catenin stimulation ([4]; stimulation, at 2 µM)
1.12: normalised cell number [18, 26]

C[C@@H]1O[C@@H](OC[C@H]2O[C@@H](Oc3c(-c4ccc(O)c(O)c4)oc4cc(O)cc(O)c4c3=O)[C@H](O)[C@@H](O)[C@@H]2O)[C@H](O)[C@H](O)[C@H]1O
inactive: inhibition [1] 5.94% | inhibition [2] 11.4% | fluorescence ratio [3] 1.02 | nuclear beta-catenin stimulation ([4]; at 10 µM) 0% | insulin secretion stimulation [5] 0.6% | tube area decrease [7] 4.5% | GLP1 secretion stimulation [8] -1.2% | viability decrease (inhibition) [11] 44.7% | inhibition [12] 4.58% | remaining NAD [15] 10 nM | log fold change Tl+ flux (F380Y) -0.0319 | log fold change Tl+ flux (F380Y/beta2Delta) 0.0273 | log fold change Tl+ flux [17] -0.026
1.9%: nuclear beta-catenin stimulation ([4]; stimulation, at 2 µM)
active: viability decrease [6] 56% | inhibition of viability [9] 70.9% | viability decrease (inhibition) [10] 59.4%

C[C@H](CCC(=O)O)[C@H]1CC[C@H]2[C@@H]3C(=O)C[C@@H]4CC(=O)CC[C@]4(C)[C@H]3CC(=O)[C@]12C
10200: cell count [13, 22]
inactive: inhibition [1] 3.28% | inhibition [2] 2.76% | fluorescence ratio [3] 0.9 | nuclear beta-catenin stimulation ([4]; at 10 µM) -0.3% | insulin secretion stimulation [5] 1.3% | viability decrease [6] -1% | tube area decrease [7] 15.1% | GLP1 secretion stimulation [8] 0.2% | inhibition of viability [9] -5.2% | viability decrease (inhibition) [10] 5.6% | viability decrease (inhibition) [11] -16% | inhibition [12] -0.558% and -4.79% | fold change [13, 19] 0.903 | z-score [14, 23] 1.02 | remaining NAD [15] 10 nM | luciferase signal [16] 100 AU and 64 AU | log fold change Tl+ flux (F380Y) -0.0147 | log fold change Tl+ flux (F380Y/beta2Delta) 0.00244 | log fold change Tl+ flux [17] -0.0617
0.185: z-score [14, 24]
9210: cell count [13, 21]
0%: nuclear beta-catenin stimulation ([4]; stimulation, at 2 µM)
1.51: fold change [13, 20]

c1ccc2c(CC3=NCCN3)cccc2c1
1.1%: nuclear beta-catenin stimulation ([4]; stimulation, at 2 µM)
0.86: normalised cell number [18, 26]
1.03: normalised cell number [18, 25]
inactive: inhibition [1] -3.18% | inhibition [2] -2.76% | fluorescence ratio [3] 1.02 | nuclear beta-catenin stimulation ([4]; at 10 µM) 0.4% | insulin secretion stimulation [5] -1.7% | viability decrease [6] -2.25% | tube area decrease [7] 20.2% | GLP1 secretion stimulation [8] 2.8% | inhibition of viability [9] -0.7% | viability decrease (inhibition) [10] 19.7% | viability decrease (inhibition) [11] 8% | inhibition [12] -9.35% | red/green cell ratio (normalised) [18] 0.84 | z-score [14, 23] -0.272 and 0.214 and 0.142 | remaining NAD [15] 10 nM | luciferase signal [16] 44 AU | log fold change Tl+ flux (F380Y) -0.0182 | log fold change Tl+ flux (F380Y/beta2Delta) -0.014 | log fold change Tl+ flux [17] 0.0291
-0.0845 and -0.183 and -0.115: z-score [14, 24]

CCCCCCCCCCC[C@@H](C[C@@H]1OC(=O)[C@H]1CCCCCC)OC(=O)[C@H](CC(C)C)NC=O
7850: cell count [13, 21]
inactive: inhibition [1] -7.52% | inhibition [2] -0.1% | fluorescence ratio [3] 0.95 | nuclear beta-catenin stimulation ([4]; at 10 µM) 2.8% | insulin secretion stimulation [5] -1.7% | viability decrease [6] 42.4% | GLP1 secretion stimulation [8] 0.9% | inhibition of viability [9] 32.5% | inhibition [12] -8.26% | fold change [13, 19] 0.867 | remaining NAD [15] 10 nM | luciferase signal [16] 48 AU | log fold change Tl+ flux (F380Y) 0.0597 | log fold change Tl+ flux (F380Y/beta2Delta) 0.0435 | log fold change Tl+ flux [17] 0.0135
4.5%: nuclear beta-catenin stimulation ([4]; stimulation, at 2 µM)
2.26: fold change [13, 20]
9060: cell count [13, 22]
active: tube area decrease [7] 102% | viability decrease (inhibition) [10] 107% | viability decrease (inhibition) [11] 79.1%

O[C@@H](c1cc(C(F)(F)F)nc2c(C(F)(F)F)cccc12)[C@H]1CCCCN1
3.3%: nuclear beta-catenin stimulation ([4]; stimulation, at 2 µM)
950: cell count [13, 21]
597: cell count [13, 22]
0.276: fold change [13, 20]
active: nuclear beta-catenin stimulation ([4]; at 10 µM) 45% | viability decrease [6] 99.1% | tube area decrease [7] 108% | inhibition of viability [9] 99% | viability decrease (inhibition) [10] 102% | viability decrease (inhibition) [11] 101% | log fold change Tl+ flux (F380Y) 0.333 | log fold change Tl+ flux (F380Y/beta2Delta) 0.541 | log fold change Tl+ flux [17] 0.167
inactive: inhibition [1] -7.73% | inhibition [2] -2% | fluorescence ratio [3] 0.96 | insulin secretion stimulation [5] 6.3% | GLP1 secretion stimulation [8] -1.8% | inhibition [12] 5.27% | fold change [13, 19] 1.59 | remaining NAD [15] 10 nM | luciferase signal [16] 64 AU
